The record followed here is PubChem BioAssay (NCI).

About 83,000 compounds went through this panel and 20% of them were active in at least one assay; those are over-represented in the sample as a whole.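 Assay: single dose, 48 h. Readout: percent growth (0 = no net growth; negative = cell death). Active: <10.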 Unmarked numbers belong to inactive results. The source made the active and inactive calls.

What all share (assay): NCI-60 one-dose screen, 48 h (100 = growth as untreated, 0 = no growth, -100 = all killed)
One test deals with EKVX NSCLC. To be noted: 10 µM unless noted.
The next test has as its system UO-31 renal. To be noted: 10 µM unless noted.
The next test relates to TK-10 renal. To be noted: 10 µM unless noted.
In another test the test system is ACHN renal. To be noted: 10 µM unless noted.
Another test deals with CAKI-1 renal. As to conditions: 10 µM unless noted.
A further test has as its system A498 renal. To be noted: 10 µM.
For the next test, the system named is HL-60(TB) leukemia. To be noted: 10 µM unless noted.
In the next test the test system is CCRF-CEM leukemia. To be noted: 10 µM unless noted.
The subject of a further test is MOLT-4 leukemia. To be noted: 10 µM unless noted.
The next test relates to SR leukemia. To be noted: 10 µM unless noted.
The next test relates to RPMI-8226 leukemia. As to conditions: 10 µM unless noted.
Another test has as its system OVCAR-8 ovarian. To be noted: 10 µM unless noted.
Another test deals with OVCAR-5 ovarian. As to conditions: 10 µM unless noted.
A further test concerns OVCAR-4 ovarian. To be noted: 10 µM unless noted.
The test system of a further test is SK-OV-3 ovarian. As to conditions: 10 µM unless noted.
The test system of another test is IGROV1 ovarian. To be noted: 10 µM unless noted.
The next test has as its system OVCAR-3 ovarian. To be noted: 10 µM unless noted.
Another test deals with HS 578T breast. As to conditions: 10 µM unless noted.
The next test has as its system SN12C renal. To be noted: 10 µM unless noted.

Consider `O=C1C(N2CC2)=C(N2CC2)C(=O)C(N2CC2)=C1N1CC1`, for which the growth in the test with EKVX NSCLC was 22.9%; with UO-31 renal, -56.2% (active); with TK-10 renal it was 2.35% (active); in the test with ACHN renal it was -45.9% (active); with CAKI-1 renal, 7.04% (active); in the test on A498 renal, -75.4% (active). In addition, the growth in the test with HL-60(TB) leukemia is 21.8%; in the test on CCRF-CEM leukemia, 39.2%; with MOLT-4 leukemia, 32.9%; in the test on SR leukemia, 2.9% (active); with RPMI-8226 leukemia, 37.7%; in the test on OVCAR-8 ovarian, 0.671% (active). Moreover, the growth in the test on OVCAR-5 ovarian is -60.6% (active); in the test with OVCAR-4 ovarian it was 51.7%; in the test with SK-OV-3 ovarian, -30.6% (active); with IGROV1 ovarian, -23.5% (active); with OVCAR-3 ovarian, 4.7% (active); in the test on HS 578T breast, 14.3%.

As for `Cc1cc(N(CCCl)CCCl)ccc1C=Nc1ccc(-c2csc(Cc3ccccc3)n2)cc1`, the growth in the test on SN12C renal was 49%; in the test with UO-31 renal, 30.7%; in the test with TK-10 renal, 84.5%; with ACHN renal, 50.8%; with CAKI-1 renal, 25.4%; in the test on A498 renal, -45.8% (active). Besides, the growth with HL-60(TB) leukemia was 30.7%; in the test with CCRF-CEM leukemia, 33.9%; with MOLT-4 leukemia, 27.2%; in the test on SR leukemia, 27.2%; with RPMI-8226 leukemia, 58.5%; in the test with OVCAR-8 ovarian it was 65%. Besides, the growth was 54.4% in the test on OVCAR-5 ovarian; 64% with OVCAR-4 ovarian; 56% in the test on SK-OV-3 ovarian; 61.7% in the test with IGROV1 ovarian; 75.2% with OVCAR-3 ovarian.

As for `Cn1cc(-c2csc(-c3cn(CCCCN4CCCCC4)c4ccc(F)cc34)n2)c2cccnc21`, the growth is 89% in the test on EKVX NSCLC; 75.7% in the test on SN12C renal; 20.6% in the test with UO-31 renal; 106% in the test with TK-10 renal; 54.6% in the test with ACHN renal; 81.5% with A498 renal. The growth with HL-60(TB) leukemia was -0.887% (active); in the test on CCRF-CEM leukemia it was -60.5% (active); in the test with MOLT-4 leukemia it was -62% (active); with SR leukemia, -44.9% (active); in the test on RPMI-8226 leukemia, 1.18% (active); in the test with OVCAR-8 ovarian, 91.8%. Further, the growth with OVCAR-5 ovarian was 103%; with OVCAR-4 ovarian, 87%; with SK-OV-3 ovarian it was 100%; with IGROV1 ovarian it was 71.7%; with OVCAR-3 ovarian, 87.7%; with HS 578T breast it was 67.9%.

`CN(C)C(=O)Oc1ccc(Br)cc1`: the growth with SN12C renal was 106%; with UO-31 renal it was 85.1%; in the test on TK-10 renal, 99.8%; in the test with ACHN renal, 109%; with CAKI-1 renal, 95.5%; in the test with A498 renal it was 117%. Also, the growth is 102% with HL-60(TB) leukemia; 89.7% with CCRF-CEM leukemia; 102% with MOLT-4 leukemia; 100% in the test with SR leukemia; 106% in the test on RPMI-8226 leukemia; 106% in the test on OVCAR-8 ovarian. The growth is 106% in the test on OVCAR-5 ovarian; 97.7% in the test with OVCAR-4 ovarian; 95.8% in the test with SK-OV-3 ovarian; 96.7% in the test on IGROV1 ovarian; 106% in the test on OVCAR-3 ovarian; 115% with HS 578T breast.

Take `COc1ccc(C(=O)c2sc3nc4c(cc3c2N)N2CCC4CC2)cc1OC`: the growth was 93.4% in the test on SN12C renal; 52.8% in the test on UO-31 renal; 91.7% with TK-10 renal; 81.8% with ACHN renal; 79.7% with CAKI-1 renal; 116% with A498 renal. Also, the growth in the test with HL-60(TB) leukemia is 94.5%; in the test with CCRF-CEM leukemia, 74.7%; in the test with MOLT-4 leukemia, 77.3%; with SR leukemia it was 83.4%; in the test with RPMI-8226 leukemia, 51.4%; in the test on OVCAR-8 ovarian, 85.7%. Besides, the growth was 107% in the test with OVCAR-5 ovarian; 85.7% in the test with OVCAR-4 ovarian; 96.2% in the test with SK-OV-3 ovarian; 104% in the test with IGROV1 ovarian; 100% in the test on OVCAR-3 ovarian; 100% with HS 578T breast.

As for `CC1(C)N=C(N)N=C(N)N1c1ccc(OCCCNC(=O)Nc2ccc(S(=O)(=O)F)cc2)c(Cl)c1`, the growth was 53% with EKVX NSCLC; 23.8% in the test on SN12C renal; 33.3% in the test with TK-10 renal; 26.4% with ACHN renal; 92.1% in the test on CAKI-1 renal; 85.3% with A498 renal. For the same compound, the growth is 31.8% with HL-60(TB) leukemia; 24.2% with CCRF-CEM leukemia; 33.4% with MOLT-4 leukemia; 24.6% with RPMI-8226 leukemia; 31.5% in the test with OVCAR-8 ovarian; 48% in the test with OVCAR-5 ovarian. Besides, the growth with OVCAR-4 ovarian was 54.3%; with SK-OV-3 ovarian, 58.5%; with IGROV1 ovarian, 17.9%; in the test on OVCAR-3 ovarian it was 27.4%; with HS 578T breast it was 83.6%.

As for `CC(C)OC(=O)[C@H](C)NP(=O)(Oc1ccccc1)C1CCCN(O)C1=O` (stereo partly specified), the growth is 93.4% in the test on EKVX NSCLC; 99.2% in the test on SN12C renal; 99.5% in the test with TK-10 renal; 79.4% in the test with ACHN renal; 104% in the test on CAKI-1 renal; 94.1% in the test with HL-60(TB) leukemia. In addition, the growth with CCRF-CEM leukemia is 91.3%; with MOLT-4 leukemia, 93.7%; in the test with SR leukemia, 89.6%; in the test on RPMI-8226 leukemia it was 101%; with OVCAR-8 ovarian, 106%; in the test on OVCAR-5 ovarian, 91.7%. Also, the growth in the test on OVCAR-4 ovarian was 107%; in the test with SK-OV-3 ovarian it was 122%; in the test with IGROV1 ovarian it was 90.6%; in the test on OVCAR-3 ovarian, 99.4%; in the test on HS 578T breast, 92%.

`C=CC[n+]1ccc(-c2cc[n+](CC=C)cc2)cc1`: the growth with SN12C renal was 103%; in the test with UO-31 renal it was 95%; in the test on TK-10 renal it was 126%; in the test on ACHN renal, 103%; in the test with CAKI-1 renal, 94.2%; in the test on A498 renal, 100%. The growth with HL-60(TB) leukemia is 93.3%; in the test with CCRF-CEM leukemia it was 84.7%; in the test with MOLT-4 leukemia, 88.8%; with SR leukemia, 93.9%; in the test with RPMI-8226 leukemia, 79.9%; in the test on OVCAR-8 ovarian, 61.3%. For the same compound, the growth was 126% in the test with OVCAR-5 ovarian; 37.6% in the test on OVCAR-4 ovarian; 108% with SK-OV-3 ovarian; 13.6% in the test with IGROV1 ovarian; 40.7% in the test on OVCAR-3 ovarian; 116% in the test with HS 578T breast.
